Experimental data: PubChem BioAssay AID1053173 (Broad Institute, 2014)
The campaign covered roughly 1,500 compounds. About 390 (26%) were called active. No rule for the calls is given here. These entries were drawn from the full list. Results with a measured potency or affinity are listed apart.

What follows are compounds tested against Histone-lysine N-methyltransferase NSD2 (Homo sapiens) (UniProt O96028) (assay: NSD2 methyltransferase inhibitors, dose response, biochemical, AlphaScreen, cherry-picked samples (AID 1053173)). Details: NSD2 H4 peptide methylation, 120 min; series mostly up to 10 µM.
Histone-lysine N-methyltransferase NSD2 (Homo sapiens), sequence (O96028 whole entry, looked up): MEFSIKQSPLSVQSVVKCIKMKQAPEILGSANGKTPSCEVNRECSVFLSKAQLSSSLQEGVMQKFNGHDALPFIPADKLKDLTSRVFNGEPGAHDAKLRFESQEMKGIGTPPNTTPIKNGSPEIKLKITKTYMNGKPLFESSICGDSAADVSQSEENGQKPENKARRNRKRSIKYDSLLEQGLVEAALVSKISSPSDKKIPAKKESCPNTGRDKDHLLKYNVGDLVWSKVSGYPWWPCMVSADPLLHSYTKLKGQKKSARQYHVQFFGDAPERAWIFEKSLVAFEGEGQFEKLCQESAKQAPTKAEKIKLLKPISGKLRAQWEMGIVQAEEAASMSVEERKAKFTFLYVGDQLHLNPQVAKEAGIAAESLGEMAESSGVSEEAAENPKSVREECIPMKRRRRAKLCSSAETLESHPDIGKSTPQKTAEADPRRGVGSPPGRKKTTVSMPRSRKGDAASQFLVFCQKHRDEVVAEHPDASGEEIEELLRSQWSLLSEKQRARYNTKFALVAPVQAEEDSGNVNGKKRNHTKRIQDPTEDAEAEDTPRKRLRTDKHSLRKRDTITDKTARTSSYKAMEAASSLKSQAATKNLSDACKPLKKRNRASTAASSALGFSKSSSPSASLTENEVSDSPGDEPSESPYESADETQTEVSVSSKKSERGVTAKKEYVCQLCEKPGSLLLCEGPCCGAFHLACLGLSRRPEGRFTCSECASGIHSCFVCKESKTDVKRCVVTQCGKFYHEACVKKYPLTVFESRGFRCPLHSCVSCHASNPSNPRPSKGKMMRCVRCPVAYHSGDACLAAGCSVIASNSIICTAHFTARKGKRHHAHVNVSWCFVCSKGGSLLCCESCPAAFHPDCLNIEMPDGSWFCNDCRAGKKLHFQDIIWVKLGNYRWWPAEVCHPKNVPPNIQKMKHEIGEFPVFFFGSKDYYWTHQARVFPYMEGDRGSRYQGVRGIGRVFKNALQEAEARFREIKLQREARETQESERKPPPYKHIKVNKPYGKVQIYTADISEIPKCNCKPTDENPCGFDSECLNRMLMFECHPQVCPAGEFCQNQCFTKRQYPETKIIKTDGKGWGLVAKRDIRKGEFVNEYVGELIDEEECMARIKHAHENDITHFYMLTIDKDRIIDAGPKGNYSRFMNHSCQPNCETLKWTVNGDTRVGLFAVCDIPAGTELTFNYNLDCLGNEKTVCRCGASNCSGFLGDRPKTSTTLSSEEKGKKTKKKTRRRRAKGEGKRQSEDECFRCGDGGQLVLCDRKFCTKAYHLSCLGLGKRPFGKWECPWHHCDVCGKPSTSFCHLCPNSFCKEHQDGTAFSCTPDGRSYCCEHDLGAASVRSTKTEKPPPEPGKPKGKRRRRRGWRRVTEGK

outcome, inactive:
CC1(C)NC(=O)N(CCOCCOc2c(Cl)cc(Cl)cc2Cl)C1=O, COc1ccc(CC(=O)NC2CCCCCC2)c(OC)c1, CC(C)=NOCC(=O)Nn1c(COc2c(C)cccc2C)nc2ccccc2c1=O, Cc1cc(-c2n[nH]c(=S)n2N=Cc2cccc(OCc3ccccc3)c2)n[nH]1, COc1ccc2nc3cccc(OC)c3nc2c1, C=CCOCC(O)Cn1c(N2CCCC2)nc2c1c(=O)n(C)c(=O)n2C (configuration not stated), CSCCC(NC(=O)c1ccccc1Cl)C(=O)NCC(c1ccc(F)cc1)N1CCOCC1 (configuration not stated), COc1cc(C(=O)NC(C)c2ccc3ccccc3c2)cc(Cl)c1O (configuration not stated), COc1ccc(-c2nnc3n2N=C(C)CS3)cc1, COc1cccc(-c2nn3c(-c4ccco4)nnc3s2)c1, Cn1c(=O)[nH]c2nnc(-c3ccc(Cl)c(Cl)c3)nc2c1=O, CCOc1ccccc1NC(=O)C1CCCN1C(=O)c1cccs1 (configuration not stated), CSc1nc(N)nc(N(C)C)n1, O=C(COC(=O)c1ccccc1F)NC1CC1, CCOc1ccc(C(CC(=O)O)NC(=O)C23CC4CC(CC(C4)C2)C3)cc1OC (configuration not stated), Cc1nc([N+](=O)[O-])c(C(=O)OCc2ccccc2F)n1C, CNc1c(N)n(Cc2ccccc2)c(=O)[nH]c1=O, Cc1ccccc1CS(=O)(=O)CC(O)CN1CCCC1=O (configuration not stated), Nc1c(C(=O)NCc2ccc(F)cc2)c2nc3ccccc3nc2n1CCCN1CCOCC1, CCc1ccc(N(CC(=O)NCc2ccc3c(c2)OCO3)C(=O)c2csnn2)cc1, CCc1ccc(NC(=O)c2cc(-c3ccc4c(c3)OCO4)on2)cc1, COc1ccc2c(c1)c1nc3ccccc3nc1n2CCn1c(=O)oc2ccccc21, COc1ccc(C)cc1COC(=O)c1[nH]c(C)c(C(C)=O)c1C, COc1ccc(N(CC(=O)NCCSc2ccccn2)S(C)(=O)=O)cc1, COc1ccc(CNC(=O)CCCn2nc(C)c([N+](=O)[O-])c2C)cc1OC, Cc1nc2cc(C(=O)NCc3cccnc3)ccc2n1-c1ccc(F)cc1F, Cc1ccc(C(=O)NCCn2c(N)c(C#N)c3nc4ccccc4nc32)cc1, CCOC(=O)CNC(=O)N1CCC(CCC(=O)N(C)Cc2ccccc2)CC1, CCCC(=O)Nc1ccc(C(=O)O)cc1NC(=O)CCC, O=C(O)c1ccc2cccnc2c1O, COc1cccc(NC(=O)c2ccc3c(c2)OCCO3)c1, COc1ccc(-c2ncncc2-c2ccccc2)c(O)c1, O=C1C=CC(=O)N1c1ccc(N2CCCCC2)cc1, Cc1c([N+](=O)[O-])cc(N2C(=O)C=CC2=O)cc1[N+](=O)[O-], CCOC(=S)SCC(=O)Nc1nc(C)c(C)s1, O=C(Nc1nnc(SCc2cccc3ccccc23)s1)C1COc2ccccc2O1 (configuration not stated), NC(=O)C1Cc2ccccc2CN1S(=O)(=O)c1ccc(Cl)s1 (configuration not stated), COc1ccccc1N(C)S(=O)(=O)c1ccc(C(=O)NC2CCCCCC2)cc1, COc1cc(OC)c(C(=O)OC(C)C(=O)NCc2ccc3c(c2)OCO3)cc1OC (configuration not stated), C/C(=N\NC(=O)c1nnn(-c2nonc2N)c1C)c1ccc(-c2ccccc2)cc1, CC(=O)c1c(C)[nH]c(C(=O)Nc2ccc(C)cc2Br)c1C, O=C(O)c1cc(N/N=C/c2ccc3c(c2)OCO3)ccc1Cl, O=c1cc(C=NNc2ccccc2)[nH]c(=O)[nH]1, Cc1noc(C)c1S(=O)(=O)N1CCN(S(=O)(=O)c2ccccc2C#N)CC1, CCCC(CCC(=O)Nc1cccc([N+](=O)[O-])c1)C(=O)O (configuration not stated), COc1cc(C(=O)Oc2cccc(/C=N/NC(=O)c3cccnc3)c2)cc(OC)c1OC, CNC(=S)NC(CC(=O)OC)c1ccc2c(c1)OCO2 (configuration not stated), CC[n+]1c(/C=C/Nc2ccccc2)oc2ccccc21, Cc1cc(Cl)c(OCCN2C(=O)NC(C)(C)C2=O)c(Br)c1, COc1ccc(/C=C/C(=O)OCC(=O)NCC2CCCO2)cc1 (configuration not stated), COc1ccccc1CN(Cc1cc2cc3c(cc2[nH]c1=O)OCCO3)Cc1nnnn1Cc1ccco1, CCOC(=O)CN(C(=O)COc1nc(-c2ccccc2)cc(C)c1C#N)c1ccccc1, COc1cc(N)c(C(=O)c2nccc3cc(OC)c(OC)cc23)cc1OC, COc1ccc(C(=O)Cc2nnc(C)s2)cc1, COc1ccc(C(=O)Nc2ccc3[nH]ccc3c2)cc1OC, C/C(=N/NC(=O)CCc1ccccc1)c1ccco1, Cc1ccccc1NC(=O)CN1CCC(C(=O)c2ccc3c(c2)OCCO3)CC1, COc1ccc(C2=NNC(c3cccs3)=Nc3ccc(OC)cc32)cc1, COc1ccc(-n2nnnc2-c2cnc(N3CCCC3)nc2C(F)(F)F)cc1, Cc1cc(C)n(-c2ncccc2[N+](=O)[O-])n1, O=[N+]([O-])c1cc2ncccc2c2ncccc12, COc1ccc(/C=C(\C#N)C(=O)N2COCC2(C)C)cc1, COc1ccc(NC(=O)CN(C)S(=O)(=O)c2ccc(C)cc2)c([N+](=O)[O-])c1, C=CCc1cccc2cc(C(=O)Nc3ccc(NC(C)=O)cc3)c(=O)oc12, COC(=O)c1cc(NC(=O)Nc2cc(OC)ccc2OC)cc(C(=O)OC)c1, N=C1/C(=C\c2ccc(Br)o2)C(=O)N=C2SC(CC(=O)N3CCCCC3)=NN12, COc1ccc(/C=C2\N=C(C(C)(C)C)OC2=O)c(OC)c1, O=C(c1ccccc1F)N(Cc1cccs1)C1CCS(=O)(=O)C1 (configuration not stated), Cc1ccc(C(=O)Nc2ccc(Cl)cc2C(F)(F)F)c(Cl)c1, CCC1=[N+]([O-])C(C)(/C(C)=N\O)N(O)C1(C)C (configuration not stated), COc1cc(NC(=O)c2[nH]c(C)c(C(C)=O)c2C)cc(OC)c1OC, COc1ccc(C2SCCN2S(=O)(=O)c2ccccc2)cc1 (configuration not stated), COc1ccc(NC(=O)C2Cc3c(-c4ccc(Cl)cc4)ccnc3O2)cc1 (configuration not stated), CCN1C(=O)/C(=C\c2ccc(-c3ccc([N+](=O)[O-])cc3OC)o2)SC1=Nc1cccc(C(=O)O)c1, O=C(O)CC1S/C(=N/N=C/c2ccc(-c3ccccc3[N+](=O)[O-])o2)NC1=O (configuration not stated), Nc1ccc2c(c1)OCCOCCOCCOCCOCCO2, CCCOc1ccc(C(C)=O)cc1CC(C(N)=O)C(N)=O, COc1ccc2c(c1)Cc1sc(NC(=O)c3ccccc3)nc1-2, NC(=O)c1nsc(C(=O)N(c2ccccc2)C(C(=O)NCC2CCCO2)c2ccc3ncccc3c2)c1N (configuration not stated), O=C(Nc1ccc(S(=O)(=O)Nc2ncccn2)cc1)C1CC(=O)N(c2ccc(Cl)cc2)C1 (configuration not stated), CCOC(=O)C1CCCN(C(=O)c2ccc(S(=O)(=O)Nc3ccccc3OC)cc2)C1 (configuration not stated), O=C(NCCc1ccccn1)C1CCCN1S(=O)(=O)c1ccc(Cl)cc1 (configuration not stated), Cn1c(SCC(=O)Nc2ccc3c(c2)OCCO3)nnc1-c1ccncc1, CCOC(=O)c1cccc(P(C)(C)=O)c1, COc1ccccc1NC(=O)c1ccc(NC(=O)C2COc3ccccc3O2)cc1 (configuration not stated), C=CC[n+]1c(-c2ccc(Cl)cc2Cl)csc1Nc1c(C)n(C)n(-c2ccccc2)c1=O, S=C(Nc1cccnc1)Nc1cccc2cnccc12, CCN(C(=S)Nc1cccnc1)c1cccc2ccccc12, O=c1c2ccccc2nnn1CSc1nc2ccccc2c(=O)n1CCCO, O=C(NC(=S)Nc1ccccc1N1CCCC1)c1ccco1, Cc1cc2c(OCC(O)CNC3CCCCC3)cccc2[nH]1 (configuration not stated), CC1=CS(=O)(=O)CC1Sc1ncn[nH]1 (configuration not stated), Oc1ccc(CNc2ccccc2O)cc1, COc1cccc(CNc2cccc3cccnc23)c1O, Cc1ccccc1N(C(=O)c1snc(C(N)=O)c1N)C(C)C(=O)NC1CCCCC1 (configuration not stated), CC(=O)Nc1ccc(NCc2ccc(C)s2)cc1, CCOc1c(O)ccc(/C=C2\SC(=S)NC2=O)c1[N+](=O)[O-], Cc1ccc(Cl)c(OCC(=O)Nc2cc(S(=O)(=O)N3CCOCC3)ccc2N2CCCC2)c1, COc1ccc(CN(C(=O)CN2C(=O)NC3(CCC(C)CC3)C2=O)C(C)Cc2cccs2)cc1 (configuration not stated), c1ccc(-c2nc(N3CCOCC3)c3ccccc3n2)nc1, CCc1nnc(NC(=O)COc2ccc3c(c2)OCO3)s1, CN1CCCCc2c1nc1ccccc1c2N (tested in a mixture with another compound), COc1cc(/C=C/C(=O)OCC(=O)NNC(=O)c2cc(Cl)ccc2OC)ccc1O, Cc1cc(OCC(=O)Nc2ccccc2N2CCCCC2)ccc1C(C)C, COc1ccccc1/C=N/Nc1cc(C)nc(N2CCOCC2)n1, FC(F)(F)c1ccc(N/N=C/c2cccnc2)nc1, N#Cc1cc(-c2ccccc2)cnc1Sc1ccc(Cl)cc1, CN1CC2(Cc3c1ccc1ccccc31)C(=O)OC(C)(C)OC2=O, CC1=NOC(=O)/C1=C\c1ccc(-c2ccc(Cl)c(C(=O)O)c2)o1, Cc1cc(=O)cc(C)n1-c1ccc(O)cc1, CSc1ncccc1C(=O)OCC(=O)N1CC2(C)CC1CC(C)(C)C2 (configuration not stated), Cn1c(=O)cc(SCC(=O)N2CCOCC2)c2ccc(Cl)cc21
